Bioassay records as filed in PubChem.
The list is not random: actives were taken first. Their share in the collection is about 5.8%.
VP16 counter: inhibits Gal4-VP16 luciferase reporter, ROR gamma counter-screen; Drosophila S2 Gal4-VP16 UAS-luciferase, luminescence, 20 h; Potency, µM (series often up to 53.6 µM), for inactives: at the highest dose activity, negative = inhibition, actives largely listed as inhibitors; 310,000 tested, 3.5% active; AID 2546;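 also: Gal4-VP16 expression switched on by copper sulfate through the metallothionein promoter; potency is read from the fitted curve at half-maximal effect; % is scaled to controls: 0 for no effect and ±100 for the full control effect; nearly all actives have a fitted effect of over 50% in size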
TRPV1 potentiator: human TRPV1 potentiation | Q8NER1 | TRPV1-expressing cells, Fluo-8 calcium influx, capsaicin EC20 potentiation | potentiation, % at 8.33 µM | 320,000 tested, 0.02% active; in the data active = potentiation above about 80%; inconclusive = between about 30% and that limit; also: 0% is about no effect
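Cells expressing TRPV1 were dye-loaded with Fluo-8 and read kinetically: 10 s baseline, 3 min after compound (agonist portion), then 2 min after EC20 capsaicin (allosteric enhancer portion). Calcium-bound dye fluorescence at 480/520 nm.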
TRPV1 agonist: human TRPV1 agonism | Q8NER1 | activation, % at 8.33 µM | 320,000 tested, 0.19% active | TRPV1-expressing cells, Fluo-8 calcium influx, agonist mode; in the data active = activation above about 80%; inconclusive = between about 30% and that limit; also: 0% is about no effect
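Cells expressing TRPV1 were dye-loaded with Fluo-8 and read kinetically: 10 s baseline, 3 min after compound (agonist portion), then 2 min after EC20 capsaicin (allosteric enhancer portion). Calcium-bound dye fluorescence at 480/520 nm.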
RORg inh: blocks mouse ROR gamma transcriptional activity; Potency, µM (doses to about 53.6 µM), inactives show top-dose activity change, negative = inhibition, actives largely listed as inhibitors; P51450; 310,000 tested, 5.4% active; Drosophila S2 Gal4-RORgamma UAS-luciferase reporter, 20 h; also: potency is read from the fitted curve at half-maximal effect; % is scaled to controls: 0 for no effect and ±100 for the full control effect; nearly all actives have a fitted effect of over 60% in size
Target sequence (P51450 whole entry, looked up, the tested form may be a part): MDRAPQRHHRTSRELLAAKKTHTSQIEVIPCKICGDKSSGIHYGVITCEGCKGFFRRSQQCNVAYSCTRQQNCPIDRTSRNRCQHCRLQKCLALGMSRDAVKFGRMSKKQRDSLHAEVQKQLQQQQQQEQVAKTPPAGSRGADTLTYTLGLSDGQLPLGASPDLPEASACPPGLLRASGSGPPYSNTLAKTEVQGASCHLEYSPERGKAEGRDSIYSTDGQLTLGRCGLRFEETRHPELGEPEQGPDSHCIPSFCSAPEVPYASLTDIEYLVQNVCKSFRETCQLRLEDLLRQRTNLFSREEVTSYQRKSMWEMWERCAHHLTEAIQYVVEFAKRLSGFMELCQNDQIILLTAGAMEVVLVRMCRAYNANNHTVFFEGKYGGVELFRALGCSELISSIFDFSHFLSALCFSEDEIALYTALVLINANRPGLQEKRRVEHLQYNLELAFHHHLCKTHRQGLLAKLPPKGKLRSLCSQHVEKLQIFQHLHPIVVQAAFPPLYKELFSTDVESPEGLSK
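Stable Schneider cell line, Gal4 DNA-binding domain fused to ROR gamma, UAS-luciferase. Cmpd 1 hr RT → CuSO4 700 uM final → 20 hr RT → luciferase reagent 10 min → luminescence.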
uPA surface inh: blocks generation of uPA at the cell surface | cell surface uPA generation assay, qHTS | Potency, µM (top dose mostly 38.3 µM), for the others: top-dose activity change, negative = inhibition, most hits filed as inhibitors | 330,000 tested, 0.31% active | AID 540303; active = well fitted inhibition curve with a large enough effect; inconclusive = small, poorly fitted or top-dose-only effect; inactive = no such curve, though single readings can be large or run the other way; tested in mouse RAW 264.7 cells; also: potency is read from the fitted curve at half-maximal effect; % is scaled to controls: 0 for no effect and ±100 for the full control effect; nearly all actives have a fitted effect of over 55% in size
* marks the source's active call; other numbers are inactive results; u = inconclusive; x = no result shown; [ ] = dose if it differs, or a comment. Unless noted, calls follow the shape of the dose curve; as a rule, active = well fitted curve in the direction sought with a large enough effect; inconclusive = small, poorly fitted or top-dose-only effect, or another doubt; inactive = no such curve, though single readings can be large; an effect the other way counts as inactive or inconclusive.

SMILES	VP16 counter	TRPV1 potentiator	TRPV1 agonist	RORg inh	uPA surface inh
CC(=O)Oc1ccc(/C=C2/Oc3ccccc3C2=O)cc1	-13%	-19	20	2%	-8%
CCOc1cc(/C=C2/NC(=O)NC2=O)cc(Br)c1OCc1ccc(C(=O)O)cc1	-10%	7	1	-1%	-2%
COc1ccc(CCNC(=O)Cc2ccccc2)cc1OC	-10%	-6	3	16%[1.91 µM]	3%
FC(F)(F)c1ccccc1NC(=S)N1CCc2ccccc2C1	u	-7	12	16µM*	u
Oc1ccc(NCc2cccc(OCc3ccccc3)c2)cc1	u	6	4	11µM*	u
CCN(CC)S(=O)(=O)c1ccc(C(=O)Nc2nnc(NC(=S)Nc3ccccc3)s2)cc1	u	2	-2	u	-4%
COc1ccc([C@H]2Oc3cc(O)cc(O)c3C(=O)C2[C@@H]2C(=O)c3c(O)cc(O)cc3O[C@@H]2c2ccc(OC)cc2)cc1 (stereo partly drawn)	22µM*	-19	11	-90%	-12%
COc1ccc(Cl)cc1S(=O)(=O)N(C)CC(=O)N1CCCC1	-2%	0	0	-8%	-4%
O=S1(=O)C2CC3OC2(CC3c2ccc(F)cc2)CN1Cc1ccc(Cl)cc1 (stereo not drawn)	-28%	x	x	u	x
CC(Oc1ccc(F)cc1)C(=O)Nc1cc(C(F)(F)F)ccc1-n1cncn1 (stereo not drawn)	x	-11	u	x	1%
CN(CC(=O)Nc1ccccc1Br)C(=O)CCCSc1nc2ccccc2[nH]1	x	-11	8	x	1%
c1ccc(-c2nc(-c3ccccn3)no2)cc1	2µM*	1	10	2.2µM*	u
CC(=O)Nc1ccc(C2C(=O)c3ccccc3C2=O)cc1	-2%	7	-2	1%	2%
COc1ccc(CNC(=O)Nc2ccc([N+](=O)[O-])cc2)cc1	1%	x	x	8%	15%
COc1cc2oc(=O)c3c4c(cc5ccc(c1CCN(C)C)c2c53)OCO4	-27%	x	x	u	x
O=c1cc(-c2ccccc2O)oc2ccc3ccccc3c12	7.1µM*	x	x	6.3µM*	x
Cn1c(=O)c2ccccc2n2c(=S)[nH]nc12	-15%	2	-1	u	7%
CCC(C)C(NC(C)=O)C(=O)NC(=O)NC(c1ccccc1)c1ccccc1 (stereo not drawn)	9%	10	4	-7%	-9%
CCCCCCCCCn1ccc(=N)cc1	1.6µM*	-5	5	u	-16%
Cc1nc(SCc2nc3ccccc3[nH]2)c2oc3ccccc3c2n1	u	-13	22	14µM*	-11%
CCCCCCCCCCCCCCCCSCC(COC)COP(=O)([O-])OCC[N+](C)(C)C (stereo not drawn)	-9%	x	x	10%	x
CCS(=O)(=O)N1Cc2ccccc2CC1C(=O)Nc1nc2ccccc2s1 (stereo not drawn)	4.5µM*	8	-3	3.5µM*	u
CCOc1ccc(-c2cc(C(=O)O)c3ccccc3n2)cc1	10µM*	-4	1	7.9µM*	x
NC1=NC(=O)/C(=C/c2ccccc2OS(=O)(=O)c2ccccc2)S1	-3%	15	6	0%	2%
CCN(CC)c1cc(C(F)(F)F)nc(-c2ccccn2)n1	11µM*	6	2	2.5µM*	x
SMILES	VP16 counter	TRPV1 potentiator	TRPV1 agonist	RORg inh	uPA surface inh
O=C(Nc1ccc(NC(=O)c2ccccn2)cc1)C(=O)Nc1ccc2c(c1)OCCO2	-8%	-1	3	u	-3%
O=C(O)c1ccc(/C=N/NC(=O)c2cc3ccccc3cc2O)cc1	x	x	x	x	3%
CN(C(=O)c1ccc(NC(=O)Cc2ccc([N+](=O)[O-])cc2)cc1)C1CC1	x	x	x	x	6%
Cc1ccc2nsnc2c1S(=O)(=O)Nc1cccc2cccnc12	0.63µM*	x	x	1.1µM*	x
O=C1c2ccccc2C(=O)C12OC2c1cccc2ccccc12 (stereo not drawn)	14µM*	21	-11	u	-2%
Cc1ccc(S(=O)(=O)NCCN2CCOCC2)c(C)c1C	-12%	-5	-1	11%	-1%
COc1ccc(OC)c(NC(=S)NCCSc2ccc(C)cc2)c1	u	-6	-4	14µM*	1%
CC(C)[C@@H]1CC[C@@H](C)C[C@H]1OC(=O)C[n+]1cc(-c2ccc(Cl)cc2)n2c1CCCCC2	11µM*	1	2	u	-19%
COc1ccc(Cl)cc1NC(=O)CN(C)C(=O)c1ccc(C)s1	x	-7	11	x	1%
COc1cc2cc(CCO)oc(=O)c2cc1OC	x	x	x	x	6%
Cc1ccc(S(=O)(=O)CCC(=O)c2ccc(O)cc2O)cc1	u	-1	-3	14µM*	-9%
